Values joined by “and” are separate entries in the source; they are usually repeats but may differ in a detail not shown here. Equal entries are not always repeated. Records with an inconclusive call do not appear. Where a call stands in place of a potency, no number is given. A number with no mark means an inactive call. Active and inactive are the calls of the source. Calls follow the shape of the dose curve; as a rule, active = well fitted curve in the direction sought with a large enough effect; inconclusive = small, poorly fitted or top-dose-only effect, or another doubt; inactive = no such curve, though single readings can be large; an effect the other way counts as inactive or inconclusive.
Assays:
[1] = target: Cytochrome P450 3A7 (Homo sapiens) (UniProt P24462); test: Cytochrome P450 family 3 subfamily A member 7 (CYP3A7) small molecule antagonists: luciferase biochemical qHTS assay (AID 1963596); also: nearly all actives have a fitted effect of over 40% in size
Summary of the method: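 Enzyme-substrate mix + cpd (DMSO), 10 min RT; + NADPH regen system, 1 h RT; + luciferin detection reagent, 20 min RT; luminescence read. Proluciferin substrate, P450-Glo format, 1536-well qHTS.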

[2] = Viability qHTS for spleen associated tyrosine kinase inhibitor (SYKi) naive MV4-11 cells (AID 1963823); also: nearly all actives have a fitted effect of over 40% in size; also: potency is read from the fitted curve at half-maximal effect
Summary of the method: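 Luminescence from CellTiter-Glo, developed 10 min at room temperature, gave viability of MV4-11 cells never exposed to SYK inhibitor. Cells (500/well) had been incubated with compounds for 72 hr under standard culture conditions.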

[3] = Viability qHTS for spleen associated tyrosine kinase inhibitor (SYKi) drug resistant MV4-11 cells (AID 1963824); also: nearly all actives have a fitted effect of over 35% in size; also: potency is read from the fitted curve at half-maximal effect
Summary of the method: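 CellTiter-Glo luminescence, read 10 min after reagent addition, reports viability after a 72 hr compound exposure. Cells are an MV4-11 line made resistant to SYK inhibition, seeded at 500 per well onto compound-containing plates.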

[4] = Quantitative highthroughput screen to assess conditional lethalithy of NOMO1 cells grown in RPMI1640 with untreated serum (RPMI+s) (AID 1963876); also: nearly all actives have a fitted effect of over 35% in size; also: potency is read from the fitted curve at half-maximal effect
Summary of the method: (§1)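 Each medium arm—HPLM with 10% dialyzed FBS, or RPMI1640 with 5 mM glucose and 10% untreated or dialyzed FBS—was screened against an 11-point, 3-fold compound titration for 48 h at 37 °C, with CellTiter-Glo luminescence as endpoint.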

[5] = Quantitative highthroughput screen to assess conditional lethalithy of NOMO1 cells grown in RPMI1640 with dialyzed fetal bovine serum (RPMI+ds) (AID 1963877); also: nearly all actives have a fitted effect of over 30% in size; also: potency is read from the fitted curve at half-maximal effect; as to Viability: series mostly up to about 46 µM
Summary of the method: as §1

[6] = Quantitative highthroughput screen to assess conditional lethalithy of NOMO1 cells grown in Human Plasma-Like Medium with dialyzed fetal bovine serum (HPLM+ds) (AID 1963878); also: nearly all actives have a fitted effect of over 35% in size; also: potency is read from the fitted curve at half-maximal effect
Summary of the method: as §1

[7] = Quantitative highthroughput screen to assess conditional lethalithy of P12 Ichikawa cells grown in Human Plasma-Like Medium with dialyzed fetal bovine serum (HPLM+ds) (AID 1963879); settings: Potency: viability; also: nearly all actives have a fitted effect of over 35% in size; also: potency is read from the fitted curve at half-maximal effect; as to Viability: series mostly up to about 46 µM
Summary of the method: as §1

[8] = Quantitative highthroughput screen to assess conditional lethalithy of P12 Ichikawa cells grown in RPMI1640 with dialyzed fetal bovine serum (RPMI+ds) (AID 1963880); settings: Potency: P12-Ichikawa viability; also: nearly all actives have a fitted effect of over 35% in size; also: potency is read from the fitted curve at half-maximal effect
Summary of the method: as §1

[9] = Quantitative highthroughput screen to assess conditional lethalithy of P12 Ichikawa cells grown in RPMI1640 with untreated serum (RPMI+s) (AID 1963881); settings: Potency: viability; also: nearly all actives have a fitted effect of over 35% in size; also: potency is read from the fitted curve at half-maximal effect; as to Viability: series mostly up to about 46 µM
Summary of the method: as §1

[10] = Quantitative highthroughput screen to assess conditional lethalithy of SEM cells grown in Human Plasma-Like Medium with dialyzed fetal bovine serum (HPLM+ds) (AID 1963882); also: nearly all actives have a fitted effect of over 35% in size; also: potency is read from the fitted curve at half-maximal effect; as to Viability: series mostly up to about 46 µM
Summary of the method: as §1

[11] = Quantitative highthroughput screen to assess conditional lethalithy of SEM cells grown in RPMI1640 with unreated serum (RPMI+s) (AID 1963883); also: nearly all actives have a fitted effect of over 35% in size; also: potency is read from the fitted curve at half-maximal effect
Summary of the method: as §1

[12] = Quantitative highthroughput screen to assess conditional lethalithy of SEM cells grown in RPMI1640 with dialyzed fetal bovine serum (RPMI+ds) (AID 1963884); also: nearly all actives have a fitted effect of over 35% in size; also: potency is read from the fitted curve at half-maximal effect; as to Viability: series mostly up to about 46 µM
Summary of the method: as §1

[13] = Cellular viability qHTS for adrenocortical cancer (ACC) cell line SW-13 (AID 1963989); settings: SW-13 ACC cells viability, CellTiter-Glo, 48 h; activity (max response): hits give low values; also: nearly all actives have a fitted effect of over 65% in size; also: potency is read from the fitted curve at half-maximal effect;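 as to activity (max response): cells grown in serum-free medium with ITS supplement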
Summary of the method: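 Here, serum-free SW-13 cultures were dosed up to 46 uM. Following 48 h, ATP-dependent luminescence (CellTiter-Glo) reported viable cells, and logistic modeling produced IC50 values.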

[14] = Cellular viability qHTS for adrenocortical cancer (ACC) cell line NCI-H295R (AID 1963990); also: nearly all actives have a fitted effect of over 60% in size; also: potency is read from the fitted curve at half-maximal effect
Summary of the method: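 Viability of NCI-H295R after 48 h of treatment (final up to 46 uM) measured through cellular ATP luminescence.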

Chain of Cytochrome P450 3A7 (Homo sapiens) (P24462 whole entry, looked up): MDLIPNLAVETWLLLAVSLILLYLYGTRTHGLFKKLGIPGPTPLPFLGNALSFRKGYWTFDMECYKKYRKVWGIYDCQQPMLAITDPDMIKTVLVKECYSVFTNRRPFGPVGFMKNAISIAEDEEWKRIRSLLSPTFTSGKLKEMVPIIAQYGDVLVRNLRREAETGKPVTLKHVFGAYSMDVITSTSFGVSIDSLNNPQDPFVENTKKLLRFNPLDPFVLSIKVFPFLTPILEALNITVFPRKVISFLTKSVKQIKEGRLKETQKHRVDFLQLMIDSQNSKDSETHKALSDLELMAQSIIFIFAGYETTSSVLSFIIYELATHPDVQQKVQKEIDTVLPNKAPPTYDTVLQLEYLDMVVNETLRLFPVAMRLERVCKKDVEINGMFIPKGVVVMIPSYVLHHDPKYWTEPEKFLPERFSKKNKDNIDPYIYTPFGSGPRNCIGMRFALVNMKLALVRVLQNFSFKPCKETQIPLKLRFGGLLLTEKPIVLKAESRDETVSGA

Structure (SMILES)	Potency [1]	Potency [2]	Potency [3]	Potency [4]	Potency [5]	Potency [6]	Potency [7]	Potency [8]	Potency [9]	Potency [10]	Potency [11]	Potency [12]	activity (max response) [13]	Potency [14]	Potency [13]
CC(C)(Sc1cc(C(C)(C)C)c(O)c(C(C)(C)C)c1)Sc1cc(C(C)(C)C)c(O)c(C(C)(C)C)c1	inactive	inactive	inactive	inactive	inactive	inactive	inactive	inactive	inactive	inactive	inactive	inactive	7.94% and -9.47%	inactive	–
CCOCC(O)COc1ccc(NC(=O)CC[S+](C)C)cc1 (stereo unspecified)	inactive	inactive	inactive	inactive	inactive	inactive	inactive	inactive	inactive	inactive	inactive	–	1.78% and -20%	–	–
CCC1(C)CC(=O)NC1=O (stereo unspecified)	inactive	inactive	inactive	inactive	inactive	inactive	inactive	inactive	inactive	inactive	inactive	inactive	–	inactive	–
CCCCOc1c(C(=O)c2c(F)cc(C)cc2F)cnc2n[nH]cc12	inactive	651 nM (active) and 1.32 µM (active)	461 nM (active) and 468 nM (active)	inactive	inactive	inactive	inactive	inactive	inactive	–	–	–	-11.6%	–	–
CN(C)c1nc(Cc2ccc(NC(=O)c3ccc(C(F)(F)F)cc3)cc2)nc(N(C)C)c1CC(=O)O	inactive	inactive	inactive	inactive	inactive	inactive	inactive	inactive	inactive	inactive	inactive	inactive	–	–	–
NC(=O)c1cccnc1	inactive	inactive	inactive	inactive	inactive	inactive	inactive	inactive	inactive	16.6 µM (active)	–	–	-8.19% and 2.22%	inactive	–
NS(=O)(=O)c1cc2c(cc1Cl)NC(C(Cl)Cl)NS2(=O)=O (stereo unspecified)	inactive	inactive	inactive	inactive	inactive	inactive	inactive	inactive	inactive	inactive	inactive	inactive	15.1% and 11.4%	inactive	–
CN(C)CCc1c[nH]c2ccc(C[C@H]3COC(=O)N3)cc12	inactive	inactive	inactive	16.6 µM (active)	20.9 µM (active)	13.2 µM (active)	7.43 µM (active)	10.5 µM (active)	10.5 µM (active)	9.35 µM (active)	4.69 µM (active)	9.35 µM (active)	12.9%	inactive	–
CC(C)NCC(O)COc1ccc(COCCOC(C)C)cc1 (stereo unspecified)	inactive	inactive	inactive	inactive	inactive	inactive	inactive	inactive	inactive	inactive	inactive	inactive	0.903%	inactive	–
O=C(c1ccc(C(=O)N2CCC(N3CCCC3)CC2)c(Nc2ccccc2)c1)N1CCC(N2CCCC2)CC1	inactive	inactive	inactive	inactive	inactive	inactive	inactive	inactive	–	inactive	inactive	inactive	11.8%	inactive	–
COC(=O)c1ccc2c(C(=Nc3ccc(N(C)C(=O)CN4CCN(C)CC4)cc3)c3ccccc3)c(O)[nH]c2c1	inactive	32.6 nM (active) and 37.2 nM (active)	58 nM (active) and 66.1 nM (active)	inactive	inactive	inactive	inactive	inactive	inactive	–	–	–	–	10 µM (active)	7.08 µM (active)
CCn1cc(C(=O)O)c(=O)c2cc(F)c(N3CCNCC3)cc21	inactive	inactive	inactive	inactive	inactive	–	–	–	3.32 µM (active)	–	–	–	-6.7% and -21.8%	inactive	–
CC(=O)N(O)CCCCCNC(=O)CCC(=O)N(O)CCCCCNC(=O)CCC(=O)N(O)CCCCCN	inactive	6.61 µM (active)	5.9 µM (active)	0.0186 µM (active)	0.0831 µM (active)	–	0.0047 µM (active)	0.0741 µM (active)	0.0588 µM (active)	–	–	–	–	inactive	28.2 µM (active)
CC(C)Cc1ccc(C(C)C(=O)O)cc1 (stereo unspecified)	inactive	inactive	inactive	inactive	inactive	inactive	inactive	inactive	–	–	12.9 µM (active)	–	8.32% and 2.38%	inactive	–
Nc1ccn([C@@H]2CS[C@H](CO)O2)c(=O)n1	inactive	inactive	inactive	inactive	inactive	inactive	–	inactive	inactive	inactive	inactive	inactive	7.41%	inactive	–
